Laboratory results from PubChem BioAssay (Tox21).
Records with an inconclusive call do not appear. Active and inactive are the calls of the source. Unless noted, calls follow the shape of the full dose curve.

What was measured:
[1] = Nuclear factor erythroid 2-related factor 2/antioxidant responsive element (Nrf2/ARE) small molecule agonists: qHTS cell viability counter screen in human keratinocytes (AID 1919968; active = well fitted curve in the direction sought with a large enough effect in the repeat runs; an effect the other way counts as inactive or inconclusive; also: nearly all actives have a fitted effect of over 55% in size)
In short: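 KeratinoSens cells (HaCaT keratinocytes stably carrying an ARE-luciferase reporter) were seeded at 1,500 cells/well and rested 5 h at 37 C/5% CO2. They were then exposed to compounds in DMSO for 23 h. Viability was read by CellTiter-Fluor fluorescence after 1 h.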

[2] = Nuclear factor erythroid 2-related factor 2/antioxidant responsive element (Nrf2/ARE) small molecule agonists: luciferase reporter gene qHTS assay in human keratinocytes (AID 1919969); also: nearly all actives have a fitted effect of over 35% in size
[3] = target: Gonadotropin-releasing hormone receptor (Homo sapiens) (UniProt P30968); assay: Human gonadotropin-releasing hormone receptor (GnRHR) small molecule agonists, calcium flux assay in GnRHR-HEK293 cells (AID 1920063); also: nearly all actives have a fitted effect of over 35% in size
Chain of Gonadotropin-releasing hormone receptor (Homo sapiens) (P30968 whole entry, looked up): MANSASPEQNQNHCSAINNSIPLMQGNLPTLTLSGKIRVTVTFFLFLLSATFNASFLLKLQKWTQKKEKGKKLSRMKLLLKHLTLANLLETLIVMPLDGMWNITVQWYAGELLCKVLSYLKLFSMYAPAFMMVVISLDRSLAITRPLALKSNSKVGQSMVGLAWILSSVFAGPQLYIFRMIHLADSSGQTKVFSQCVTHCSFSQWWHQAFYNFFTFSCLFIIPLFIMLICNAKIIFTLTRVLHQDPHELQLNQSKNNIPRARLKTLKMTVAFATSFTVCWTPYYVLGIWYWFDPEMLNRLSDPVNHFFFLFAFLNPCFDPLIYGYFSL
In short: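 HEK293 cells stably expressing human GnRHR were plated 18 h at 37 °C, loaded with calcium dye 1 h at 37 °C, then given compound in agonist mode; fluorescence (Ex/Em 480/540) read kinetically for 3 min at 1 s intervals.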

[4] = target: KiSS-1 receptor (Homo sapiens) (UniProt Q969F8); assay: Human kisspeptin (KISS1R) small molecule agonists, calcium flux assay in KISS1R-HEK293 cells (AID 1920064; active = well fitted curve in the direction sought with a large enough effect in the repeat runs; an effect the other way counts as inactive or inconclusive)
Chain of KiSS-1 receptor (Homo sapiens) (Q969F8 whole entry, looked up): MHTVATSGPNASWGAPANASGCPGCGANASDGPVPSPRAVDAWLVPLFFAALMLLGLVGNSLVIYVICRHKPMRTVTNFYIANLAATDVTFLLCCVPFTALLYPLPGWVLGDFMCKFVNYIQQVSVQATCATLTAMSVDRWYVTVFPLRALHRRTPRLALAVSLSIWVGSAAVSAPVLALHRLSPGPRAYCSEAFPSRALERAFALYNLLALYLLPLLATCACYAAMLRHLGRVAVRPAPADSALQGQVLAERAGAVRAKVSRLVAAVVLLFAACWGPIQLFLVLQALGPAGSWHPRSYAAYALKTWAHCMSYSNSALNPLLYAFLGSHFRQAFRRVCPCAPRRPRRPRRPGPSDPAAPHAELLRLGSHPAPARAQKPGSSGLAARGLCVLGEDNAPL
In short: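 HEK293 cells stably expressing human KISS1R were plated 18 h at 37 °C, loaded with calcium dye for 1 h at 37 °C, then given compound by pin tool. Fluorescence (Ex/Em 480/540) was read kinetically for 3 min.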

[5] = G protein-coupled receptor (GPCR) small molecule agonists, calcium flux assay: HEK293 wild type cell line counter screen (AID 1920065)
In short: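 Cells were plated and cultured 18 h at 37 C/5% CO2, then loaded with calcium dye for 1 h at 37 C. Compounds in DMSO were pin-transferred in agonist mode, and fluorescence (Ex/Em 480/540) was read kinetically for 3 min at 1 s intervals.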

[6] = p53 small molecule agonists, cell-based qHTS assay with human liver microsomes (AID 1963577);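 also: p53 response element beta-lactamase reporter cells with liver microsomes plus NADPH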
In short: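 In this qHTS, p53 response-element beta-lactamase cells receive test compound together with a microsome/NADPH activating system (0.5 mg/mL final each) and are incubated 16 h at 37 C before LiveBLAzer fluorescence detection.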

[7] = p53 small molecule agonists, cell-based qHTS assay with rat liver microsomes (AID 1963578)
In short: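 Agonist mode in p53RE-bla reporter cells, with compounds co-incubated 16 h at 37 C alongside 0.5 mg/mL rat liver microsomes and 0.5 mg/mL NADPH (final), followed by a 2 h LiveBLAzer detection step.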

[8] = p53 small molecule agonists, cell-based qHTS assay with human liver microsomes: qHTS cell viability counter screen (AID 1963579); also: nearly all actives have a fitted effect of over 45% in size
In short: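 Metabolically activated exposure: compounds, human liver microsomes and NADPH (0.5 mg/mL final apiece) were added to p53RE-bla cells seeded 5 h earlier, left 16 h at 37 C, and then assessed for viability by CellTiter-Glo luminescence.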

[9] = p53 small molecule agonists, cell-based qHTS assay with rat liver microsomes: qHTS cell viability counter screen (AID 1963580); also: nearly all actives have a fitted effect of over 45% in size
In short: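 Viability is assessed in parallel with the p53 reporter read: HCT-116 p53RE-bla cells receive compounds plus rat microsomes and NADPH (0.5 mg/mL final apiece), incubate 16 h at 37 C, and then CellTiter-Glo luminescence is recorded.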

[10] = p53 small molecule agonists, cell-based qHTS assay: qHTS cell viability counter screen (AID 1963581); also: nearly all actives have a fitted effect of over 45% in size
In short: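 p53RE-bla HCT-116 cells were exposed to compounds for 16 h at 37 C; after the beta-lactamase FRET read in the same wells, CellTiter-Glo was added and luminescence (intracellular ATP) read after 30 min at room temperature.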

[11] = p53 small molecule agonists, cell-based qHTS assay (AID 1963582; active = well fitted activation curve with a large enough effect in the signal ratio in the repeat runs, not every such curve was filed as active; the % refers to the signal ratio)
In short: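 p53RE-bla beta-lactamase reporter cells rested 5 h at 37 C/5% CO2, then received compounds in DMSO by pin transfer and were incubated 16 h at 37 C. LiveBLAzer B/G FRET substrate was loaded for 2 h at room temperature before fluorescence reading.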

[12] = target: 5-hydroxytryptamine receptor 2A (Homo sapiens) (UniProt P28223); assay: 5-hydroxytryptamine receptor 2A (HTR2A) small molecule antagonists, cell-based qHTS assay (AID 1963586); also: nearly all actives have a fitted effect of over 45% in size
Chain of 5-hydroxytryptamine receptor 2A (Homo sapiens) (P28223 whole entry, looked up): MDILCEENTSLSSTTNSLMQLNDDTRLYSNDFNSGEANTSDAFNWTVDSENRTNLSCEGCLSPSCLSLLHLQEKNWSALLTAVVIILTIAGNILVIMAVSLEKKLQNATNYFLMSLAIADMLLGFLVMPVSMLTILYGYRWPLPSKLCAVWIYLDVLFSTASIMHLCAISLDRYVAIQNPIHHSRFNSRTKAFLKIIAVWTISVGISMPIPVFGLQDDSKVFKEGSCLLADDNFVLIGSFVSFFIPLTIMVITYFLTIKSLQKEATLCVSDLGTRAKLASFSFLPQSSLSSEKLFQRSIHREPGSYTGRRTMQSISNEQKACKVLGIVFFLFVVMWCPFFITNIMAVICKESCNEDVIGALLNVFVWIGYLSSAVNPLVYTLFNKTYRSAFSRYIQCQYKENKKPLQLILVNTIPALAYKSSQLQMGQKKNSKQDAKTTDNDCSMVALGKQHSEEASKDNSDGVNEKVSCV
In short: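 Antagonist-mode intracellular calcium assay: DOI (4 nM) added after 5 min compound pre-incubation at room temperature to dye-loaded HTR2A-CHO cells. Fluorescence followed for 3 min, sampled every second.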

[13] = target: 5-hydroxytryptamine receptor 2A (Homo sapiens) (UniProt P28223); assay: 5-hydroxytryptamine receptor 2A (HTR2A) small molecule agonists, cell-based qHTS assay (AID 1963587); also: nearly all actives have a fitted effect of over 30% in size
In short: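 CHO cells stably expressing human HTR2A, plated 18 h, loaded with calcium dye 1 h at 37 C. Agonist mode: compounds added and intracellular calcium fluorescence recorded kinetically for 2 min at 1 sec intervals.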

[14] = target: Muscarinic acetylcholine receptor M1 (Homo sapiens) (UniProt P11229); assay: Cholinergic receptor muscarinic 1 (CHRM1) small molecule antagonists, cell-based qHTS assay (AID 1963588); also: nearly all actives have a fitted effect of over 40% in size
Chain of Muscarinic acetylcholine receptor M1 (Homo sapiens) (P11229 whole entry, looked up): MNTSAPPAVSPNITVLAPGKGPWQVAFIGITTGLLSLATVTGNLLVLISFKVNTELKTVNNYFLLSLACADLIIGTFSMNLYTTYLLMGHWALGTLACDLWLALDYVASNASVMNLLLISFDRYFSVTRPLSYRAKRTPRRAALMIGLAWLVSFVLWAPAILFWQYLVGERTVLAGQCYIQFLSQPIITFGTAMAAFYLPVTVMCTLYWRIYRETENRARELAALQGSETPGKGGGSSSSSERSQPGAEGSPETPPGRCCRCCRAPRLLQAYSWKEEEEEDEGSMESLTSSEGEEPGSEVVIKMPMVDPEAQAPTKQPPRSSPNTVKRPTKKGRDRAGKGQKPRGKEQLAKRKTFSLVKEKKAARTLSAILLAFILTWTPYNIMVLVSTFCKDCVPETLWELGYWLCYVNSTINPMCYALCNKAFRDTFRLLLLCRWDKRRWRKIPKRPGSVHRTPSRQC
In short: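 CHRM1-CHO calcium-flux assay, antagonist mode. Cells were seeded 18 h, dye-loaded 1 h at 37 C and given compound for 5 min at RT, then acetylcholine was added at 50nM. FDSS fluorescence was read 3 min; 15 concentrations, three runs.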

[15] = target: Muscarinic acetylcholine receptor M1 (Homo sapiens) (UniProt P11229); assay: Cholinergic receptor muscarinic 1 (CHRM1) small molecule agonists, cell-based qHTS assay (AID 1963589); also: nearly all actives have a fitted effect of over 35% in size
In short: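 CHO cells stably expressing human CHRM1, seeded 18 h at 37 C/5% CO2, dye-loaded 1 h at 37 C, then given compound in agonist mode; intracellular calcium fluorescence read kinetically at 1 s intervals. Fifteen concentrations, three independent runs.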

[16] = cAMP Responsive Elements (CRE) small molecule agonists, cell-based qHTS assay (AID 1963590)
In short: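 CRE-bla HEK 293T cells in DMEM with 10% dialyzed FBS, NEAA, pyruvate and 25 mM HEPES were plated 18 h at 37 C/5% CO2, then exposed to compounds in DMSO for 3 h before LiveBLAzer B/G FRET substrate addition.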

[17] = target: Beta-2 adrenergic receptor (Homo sapiens) (UniProt P07550); assay: Adrenergic beta2 receptor (ADRB2) small molecule antagonists, cell-based qHTS assay (AID 1963592); also: series mostly up to about 92 µM; nearly all actives have a fitted effect of over 50% in size
Chain of Beta-2 adrenergic receptor (Homo sapiens) (P07550 whole entry, looked up): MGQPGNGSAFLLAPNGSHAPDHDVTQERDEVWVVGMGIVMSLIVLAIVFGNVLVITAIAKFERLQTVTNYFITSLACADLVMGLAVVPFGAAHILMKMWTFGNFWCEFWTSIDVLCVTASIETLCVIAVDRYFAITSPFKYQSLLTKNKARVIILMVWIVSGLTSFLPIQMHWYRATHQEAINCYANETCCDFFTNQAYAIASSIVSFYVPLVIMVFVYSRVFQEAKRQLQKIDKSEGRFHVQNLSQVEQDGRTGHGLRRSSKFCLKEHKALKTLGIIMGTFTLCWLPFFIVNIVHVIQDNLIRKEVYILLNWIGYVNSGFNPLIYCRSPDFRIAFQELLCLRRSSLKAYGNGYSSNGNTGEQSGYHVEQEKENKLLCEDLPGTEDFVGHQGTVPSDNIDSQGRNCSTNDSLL
In short: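 Cells (CHO, stable ADRB2 overexpression) incubated 18-20hr at 37C; compounds added from DMSO; agonist mix (1nM isoproterenol, 100uM IBMX, 25uM Ro-20-1724) added; 0.5hr RT; d2-cAMP and anti-cAMP-cryptate added; 1hr RT; 665/615 nm read.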

[18] = target: D(2) dopamine receptor (Homo sapiens) (UniProt P14416); assay: Dopamine D2 receptor (DRD2) small molecule agonists, cell-based qHTS assay (AID 1963594); also: nearly all actives have a fitted effect of over 35% in size
Chain of D(2) dopamine receptor (Homo sapiens) (P14416 whole entry, looked up): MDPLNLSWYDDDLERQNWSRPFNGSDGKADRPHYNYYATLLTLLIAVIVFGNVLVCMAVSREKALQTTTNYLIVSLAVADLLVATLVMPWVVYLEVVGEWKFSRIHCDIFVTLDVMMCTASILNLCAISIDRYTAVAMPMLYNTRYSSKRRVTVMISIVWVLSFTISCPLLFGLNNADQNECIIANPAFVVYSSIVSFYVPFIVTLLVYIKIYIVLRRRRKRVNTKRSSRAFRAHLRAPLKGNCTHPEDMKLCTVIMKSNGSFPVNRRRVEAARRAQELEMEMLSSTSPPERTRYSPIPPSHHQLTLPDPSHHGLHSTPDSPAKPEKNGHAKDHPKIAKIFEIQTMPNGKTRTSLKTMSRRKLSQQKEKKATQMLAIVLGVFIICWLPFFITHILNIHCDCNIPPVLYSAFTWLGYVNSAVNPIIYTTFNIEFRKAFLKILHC
In short: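 HEK293 cells stably expressing human DRD2, pre-treated with PDE inhibitor Ro20-1724 (0.1 mM final) and compound 10 min at room temperature, then stimulated with NKH477 (200nM […]) for 30 min. cAMP read by HTRF (665/620 nm).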

[19] = target: D(2) dopamine receptor (Homo sapiens) (UniProt P14416); assay: Dopamine D2 receptor (DRD2) small molecule antagonists, cell-based qHTS assay (AID 1963595; active = well fitted inhibition curve with a large enough effect in the signal ratio in the repeat runs, with a control signal flat; the % refers to the signal ratio)
In short: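 DRD2-HEK293; 0.1 mM Ro20-1724; cpd 10 min RT; NKH477 200 nM + quinpirole 12 nM, 30 min RT; HTRF cAMP (cAMP-d2/anti-cAMP cryptate), 665/620 nm ratio after 1 h.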

[20] = cAMP Responsive Elements (CRE) small molecule antagonists, cell-based qHTS assay (AID 1963591; active = well fitted inhibition curve with a large enough effect in the signal ratio in the repeat runs, not every such curve was filed as active; the % refers to the signal ratio)
In short: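 CRE-bla HEK293T cells were plated 18 h at 37 °C/5% CO2, pinned with compound in DMSO, then stimulated with NKH477 at 0.25 uM final for 3 h. LiveBLAzer B/G FRET substrate was added and plates incubated 2 h at room temperature.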

Measured: Potency

COc1ccc([C@@H]2CC(=O)c3c(O)cc(O[C@@H]4O[C@H](CO[C@@H]5O[C@@H](C)[C@H](O)[C@@H](O)[C@H]5O)[C@@H](O)[C@H](O)[C@H]4O)cc3O2)cc1OC
inactive: [1] | [2] | [3] | [4] | [5] | [6] | [7] | [8] | [9] | [10] | [11] | [12] | [13] | [14] | [15] | [16] | [17] | [18] | [19]

c1ccc2c(c1)[nH]c1ccccc12
inactive: [1] | [2] | [3] | [4] | [5] | [6] | [7] | [8] | [9] | [10] | [11] | [12] | [13] | [14] | [15] | [16] | [20] | [17] | [18] | [19]

Cn1c([N+](=O)[O-])cnc1COC(N)=O
inactive: [1] | [2] | [3] | [4] | [5] | [6] | [7] | [8] | [9] | [10] | [11] | [12] | [13] | [14] | [15] | [16] | [20] | [17] | [18]

C=C(C)C(=O)OCCCCCCCCCCCC
inactive: [1] | [2] | [3] | [4] | [5] | [6] | [7] | [8] | [9] | [10] | [11] | [12] | [13] | [14] | [15] | [16] | [20] | [17] | [19]

CC1CCC2CC1C2(C)C (stereo not given)
inactive: [1] | [2] | [3] | [4] | [5] | [6] | [7] | [8] | [9] | [10] | [11] | [12] | [13] | [14] | [15] | [16] | [20] | [17] | [18] | [19]

O=C(O)CCCC(=O)O
inactive: [1] | [2] | [3] | [4] | [5] | [6] | [7] | [8] | [9] | [10] | [11] | [12] | [13] | [14] | [15] | [16] | [20] | [17] | [18] | [19]

O=C1C(N(CO)C(=O)NCO)N(CO)C(=O)N1CO (stereo not given)
inactive: [1] | [2] | [3] | [4] | [5] | [6] | [7] | [8] | [9] | [10] | [11] | [12] | [13] | [14] | [15] | [16] | [17] | [18] | [19]

C=CC(C)CCCC(C)(C)O (stereo not given)
inactive: [1] | [2] | [3] | [4] | [5] | [6] | [7] | [8] | [9] | [10] | [11] | [12] | [13] | [14] | [15] | [16] | [20] | [17] | [19]
